In PubChem BioAssay (NCI):
The panel holds about 83,000 compounds, 20% with a hit somewhere; the sample as a whole holds those more often.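 For each line, cells grew in 96-well plates with the test compound present at a single concentration for 48 hours.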 Calls of active or inactive are those of the source. How the source made its calls: active means growth percent below 10; inactive means the rest.

Assays:
Test in all cases: NCI-60 one-dose screen, 48 h (100 = growth as untreated, 0 = no growth, -100 = all killed)
Details in all cases: 10 µM unless noted
SK-MEL-2 melanoma = system: SK-MEL-2 melanoma
EKVX NSCLC = system: EKVX NSCLC
SN12C renal = system: SN12C renal
UO-31 renal = system: UO-31 renal
TK-10 renal = system: TK-10 renal
ACHN renal = system: ACHN renal
CAKI-1 renal = system: CAKI-1 renal
A498 renal = system: A498 renal
CCRF-CEM leukemia = system: CCRF-CEM leukemia
MOLT-4 leukemia = system: MOLT-4 leukemia
RPMI-8226 leukemia = system: RPMI-8226 leukemia
OVCAR-8 ovarian = system: OVCAR-8 ovarian
OVCAR-5 ovarian = system: OVCAR-5 ovarian
OVCAR-4 ovarian = system: OVCAR-4 ovarian
SK-OV-3 ovarian = system: SK-OV-3 ovarian
IGROV1 ovarian = system: IGROV1 ovarian
OVCAR-3 ovarian = system: OVCAR-3 ovarian
HS 578T breast = system: HS 578T breast
NCI/ADR-RES ovarian = system: NCI/ADR-RES ovarian
SR leukemia = system: SR leukemia

Measured: growth

COc1ccc(-c2cc(-c3cc(OC)c(OC)c(OC)c3)c(C#N)c(N3CCOCC3)n2)cc1O
inactive: SK-MEL-2 melanoma 68.2% | EKVX NSCLC 59.8% | SN12C renal 60.1% | UO-31 renal 56.8% | TK-10 renal 73.3% | ACHN renal 66.7% | CAKI-1 renal 51.5% | A498 renal 74.8% | CCRF-CEM leukemia 42.8% | MOLT-4 leukemia 55.4% | OVCAR-8 ovarian 56.3% | OVCAR-5 ovarian 20.5% | OVCAR-4 ovarian 89.6% | SK-OV-3 ovarian 81.2% | IGROV1 ovarian 59.3% | OVCAR-3 ovarian 27.4% | HS 578T breast 41.7%
active: RPMI-8226 leukemia -23.8% | NCI/ADR-RES ovarian -51.5%

COc1ccc(-c2nc3sccn3c2-c2cc(-c3cc(OC)c(OC)c(OC)c3)on2)cc1
active: UO-31 renal -60.9%
inactive: SK-MEL-2 melanoma 142% | EKVX NSCLC 98.9% | SN12C renal 105% | TK-10 renal 162% | ACHN renal 98.7% | CAKI-1 renal 127% | A498 renal 74.4% | CCRF-CEM leukemia 34.6% | MOLT-4 leukemia 40.3% | RPMI-8226 leukemia 41.5% | OVCAR-8 ovarian 94.6% | OVCAR-5 ovarian 124% | OVCAR-4 ovarian 84.4% | SK-OV-3 ovarian 92.2% | OVCAR-3 ovarian 76% | HS 578T breast 92.5% | NCI/ADR-RES ovarian 87.5%

COc1cccc(-c2nn(-c3ccccc3)cc2-c2ccnc(NCCNC(=O)c3ccccc3)c2)c1
inactive: SK-MEL-2 melanoma 84.7% | EKVX NSCLC 66.6% | SN12C renal 71.4% | UO-31 renal 49.7% | TK-10 renal 90.1% | ACHN renal 74.1% | CAKI-1 renal 68% | A498 renal 46.6% | CCRF-CEM leukemia 48.7% | RPMI-8226 leukemia 42.3% | OVCAR-8 ovarian 43.8% | OVCAR-5 ovarian 102% | OVCAR-4 ovarian 53.7% | SK-OV-3 ovarian 65.3% | IGROV1 ovarian 79.6% | OVCAR-3 ovarian 63.1% | HS 578T breast 68.5% | NCI/ADR-RES ovarian 46.6%
active: SR leukemia -12.5%

COc1ccc(-c2nc3c(c(=O)n2C(C)=O)C(c2ccc(Cl)cc2)c2sc4c(Cl)cccc4c2O3)cc1 (configuration not stated)
active: SK-MEL-2 melanoma -11.5% | SN12C renal -35.1% | UO-31 renal 6.4% | TK-10 renal -35.6% | ACHN renal 8.98% | CAKI-1 renal -6.4% | A498 renal -2.79% | CCRF-CEM leukemia -3.94% | SR leukemia -11.7% | RPMI-8226 leukemia 2.22% | OVCAR-8 ovarian -23% | OVCAR-5 ovarian -13.8% | SK-OV-3 ovarian -22.6% | OVCAR-3 ovarian -71.4% | HS 578T breast -15.6% | NCI/ADR-RES ovarian -4.4%
inactive: EKVX NSCLC 24.6% | OVCAR-4 ovarian 24.4% | IGROV1 ovarian 12.5%

C[C@@H]1N=C(c2ccc3ccccc3n2)Nc2nc3ccccn3c2C1=O
inactive: SK-MEL-2 melanoma 109% | EKVX NSCLC 77.7% | SN12C renal 95.6% | UO-31 renal 70.1% | TK-10 renal 142% | ACHN renal 85.7% | CAKI-1 renal 82.1% | A498 renal 108% | CCRF-CEM leukemia 115% | MOLT-4 leukemia 100% | RPMI-8226 leukemia 93.8% | OVCAR-8 ovarian 101% | OVCAR-5 ovarian 106% | OVCAR-4 ovarian 89.5% | IGROV1 ovarian 66.3% | OVCAR-3 ovarian 109% | HS 578T breast 97.7% | NCI/ADR-RES ovarian 93.6%

Cc1nc2c(c(N3CCCc4ccccc43)n1)CCC2
inactive: SK-MEL-2 melanoma 43.9% | EKVX NSCLC 86.4% | SN12C renal 31.5% | UO-31 renal 29.6% | TK-10 renal 57.8% | ACHN renal 18.8% | CAKI-1 renal 20.7% | RPMI-8226 leukemia 11.2% | OVCAR-8 ovarian 11% | OVCAR-5 ovarian 48.3% | OVCAR-4 ovarian 42.4% | IGROV1 ovarian 24.5% | HS 578T breast 23%
active: A498 renal -1.39% | CCRF-CEM leukemia 1.69% | SR leukemia 2.73% | SK-OV-3 ovarian 5.28% | OVCAR-3 ovarian -41.2% | NCI/ADR-RES ovarian 9.25%

C[n+]1cc2cc(C(N)=O)[nH]c3c(=N)c(Cl)c(N)c1c23
inactive: SK-MEL-2 melanoma 96.1% | EKVX NSCLC 101% | SN12C renal 53.6% | UO-31 renal 81.1% | TK-10 renal 73.9% | ACHN renal 39% | CAKI-1 renal 79.9% | A498 renal 71.9% | CCRF-CEM leukemia 37.6% | SR leukemia 37.6% | RPMI-8226 leukemia 73% | OVCAR-8 ovarian 43.1% | OVCAR-5 ovarian 62% | OVCAR-4 ovarian 73% | SK-OV-3 ovarian 60% | IGROV1 ovarian 65.1% | OVCAR-3 ovarian 63.1% | HS 578T breast 108% | NCI/ADR-RES ovarian 60%

COc1ccc(-c2nc(SCCC(C)C)nc(N/N=C\c3cccc([N+](=O)[O-])c3)c2C#N)cc1
active: UO-31 renal 7.32% | OVCAR-4 ovarian -13.3% | OVCAR-3 ovarian -30.4% | HS 578T breast 9.44%
inactive: SK-MEL-2 melanoma 80.4% | EKVX NSCLC 40.9% | SN12C renal 35.5% | TK-10 renal 42.5% | ACHN renal 15.8% | CAKI-1 renal 22.6% | A498 renal 41.2% | CCRF-CEM leukemia 45.8% | MOLT-4 leukemia 73.1% | OVCAR-8 ovarian 39.7% | OVCAR-5 ovarian 38.4% | SK-OV-3 ovarian 63.4% | IGROV1 ovarian 38.8% | NCI/ADR-RES ovarian 56.2%

CCc1ccccc1-n1c(-c2ccc(Cl)cc2)cc(-c2ccc(OC)cc2)c(C#N)c1=O
inactive: SK-MEL-2 melanoma 91.5% | EKVX NSCLC 96.1% | SN12C renal 99.4% | UO-31 renal 81.5% | TK-10 renal 136% | ACHN renal 114% | CAKI-1 renal 99.8% | A498 renal 110% | MOLT-4 leukemia 103% | RPMI-8226 leukemia 78.5% | OVCAR-5 ovarian 94.7% | OVCAR-4 ovarian 90% | SK-OV-3 ovarian 103% | IGROV1 ovarian 80% | OVCAR-3 ovarian 100% | HS 578T breast 98.7% | NCI/ADR-RES ovarian 95.1%
active: CCRF-CEM leukemia -41.4%
